High-throughput results: PubChem BioAssay, several laboratories
Cardio protect: cardioprotection against H2O2-induced cell death, primary screen, uHTS, H9c2 cells, ATPLite luminescence; H9c2 cardiomyocytes, H2O2 injury protection, 2 h; protection from H2O2 cell death, % at 20 µM; 0.63% of 360,000 active; AID 588492, 2011;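 active means compounds giving at least 50% protection of heart cells from peroxide-induced death in the single-dose screen, raw or plate-pattern-corrected value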;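 further: 0% = DMSO wells with peroxide and 100% = DMSO wells without peroxide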
GRK2 inh: compounds blocking aptamer binding on GRK2 – biochemical, human GRK2, bead flow cytometry, HTS, primary screen; FAM-aptamer displacement from GRK2; inhibition of aptamer binding, % at 10 µM; 0.59% of 330,000 active;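 active means inhibition of aptamer binding above 40%, roughly 3 SD of noise, on plates passing a quality check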;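 further: median bead fluorescence of bound FAM aptamer so fluorescent compounds give negative values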
Neddyl block: inhibitors of cullin neddylation, primary screen, biochemical, TR-FRET, uHTS, NAE and Ubc12; inhibition, % at 25 µM; 0.58% of 360,000 active; NEDD8-conjugating enzyme Ubc12 (Homo sapiens) + NEDD8-activating enzyme E1 regulatory …; AID 651699, 2012; in the data active means inhibition above about 36%
HDAC3 inhib: HDAC3 deacetylase inhibitors, primary screen, biochemical, fluorescence, cell-free homogeneous | recombinant HDAC3, fluorogenic peptide/trypsin coupled | inhibition, % at 8.3 µM | 0.15% of 320,000 active; in the data active means inhibition above about 26%, passing the limit was not always enough
Target sequence (O15379 whole entry, looked up): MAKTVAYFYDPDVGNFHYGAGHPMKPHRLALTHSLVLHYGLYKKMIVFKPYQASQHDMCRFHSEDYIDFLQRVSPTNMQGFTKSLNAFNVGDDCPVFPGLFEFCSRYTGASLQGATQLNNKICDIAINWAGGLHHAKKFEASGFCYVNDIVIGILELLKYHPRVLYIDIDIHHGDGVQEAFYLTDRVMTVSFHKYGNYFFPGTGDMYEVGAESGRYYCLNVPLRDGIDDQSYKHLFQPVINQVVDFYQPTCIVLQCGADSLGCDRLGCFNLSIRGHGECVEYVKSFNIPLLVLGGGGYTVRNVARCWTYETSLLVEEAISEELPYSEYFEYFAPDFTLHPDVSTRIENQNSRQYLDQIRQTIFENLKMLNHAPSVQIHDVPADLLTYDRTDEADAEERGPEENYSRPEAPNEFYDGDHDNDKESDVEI
GRK2 CP1: GRK2 aptamer-displacing inhibitors, retest, confirmation, biochemical, cherry pick 1, bead flow cytometry; AID 504451, 2011; bead-bound GRK2, FAM-aptamer displacement; shares compounds with GRK2 inh; aptamer displacement, % at 10 µM; 4% of 2,000 active;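 active means aptamer displacement above 40%, near three times the noise of non-fluorescent compounds, on plates passing quality checks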;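 further: negative values mostly reflect intrinsic compound fluorescence rather than true enhancement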
Aptamer quench 1: counter-screen for GRK2 aptamer inhibitors: fluorescent aptamer quenchers | fluorescence change (kMESF span), kMESF (no concentration beside the values) | shares compounds with GRK2 inh | Fluorescent RNA aptamer beads, quenching, flow cytometry; active compounds read high | 110 tested, under 10 active;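 active means compounds whose bead fluorescence drops by more than 37 kMESF across the dose range, marking them as dye quenchers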
Aptamer quench SP: counter-screen for GRK2 aptamer inhibitors: fluorescent aptamer quenchers; Carboxyfluorescein RNA aptamer on beads, flow cytometry quenching; active compounds read low; shares compounds with GRK2 inh; AID 504580; 2,000 tested, under 10 active; fluorescence response (% of DMSO), % at 10 µM;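 active means compounds that quench the bead-bound fluorescent RNA probe, cutting fluorescence to under half of the solvent control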;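 further: counterscreen run without GRK2 so only probe quenching by compound is measured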
GRK2 CP2: GRK2 aptamer-displacing inhibitors, hit retest, confirmation, biochemical, cherry pick 2, bead flow cytometry; 360 tested, under 10 active; shares compounds with GRK2 inh; bead-bound GRK2, FAM-aptamer displacement; AID 504782, 2011; inhibition of aptamer binding, % at 10 µM;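 active means inhibition of aptamer binding above 40%, about triple the noise seen with nonglowing compounds, on plates passing quality control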;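 further: negative values mostly come from compounds that fluoresce themselves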
FAM quench SP: aptamer fluorescence quenching in GRK2 counter-screen; shares compounds with GRK2 inh; 360 tested, under 10 active; fluorescence response vs DMSO, % at 10 µM; carboxyfluorescein RNA aptamer beads, flow cytometry quenching; active compounds read low; AID 588494;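 active means response vs DMSO under 50%, meaning signal dropped by over half, treated as fluorescence quencher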;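 further: labelled aptamer on streptavidin beads without GRK2 as a quench counter-screen; 100% = bead fluorescence of DMSO wells and lower means quenching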
Numbers without * were called inactive; nt = not tested or not shown. Sampled rows, rich in hits. Any-hit rate of the full collection: about 1.8%.

SMILES	Cardio protect	GRK2 inh	Neddyl block	HDAC3 inhib	GRK2 CP1	Aptamer quench SP	others
CN(CC(=O)Nc1cccc(F)c1)C(=O)c1ccc(N2C(=O)c3ccccc3C2=O)cc1	-4	0	-50	1	-5	104
CSCCC(NC(=O)c1ccccc1Cl)C(=O)N1CCCCC1 (stereo unspecified)	-7	0	3	5	nt	nt
O=[N+]([O-])c1ccc2nc(SCc3cn4cccnc4n3)[nH]c2c1	13	89*	-37	nt	-1	99
O=C(c1ccc(CSc2nc3ccncc3[nH]2)cc1)N1CCCCCC1	-26	68*	2	nt	0	94
O=C(CC(Nc1ccccc1)c1ccccc1)C1CC1 (stereo unspecified)	1	0	6	7	nt	nt
O=C1[C@H]2[C@@H](C3CC3)N3C(=O)CN(Cc4ccccn4)C(=O)[C@@]3(Cc3ccccc3)[C@H]2C(=O)N1c1ccccc1	5	0	-7	1	nt	nt
CC(C)CN(CCCNC(=O)CN1C(=O)COc2ccc(S(=O)(=O)N3CCOCC3)cc21)CC(C)C	5	0	9	-8	nt	nt
COc1cc(SC)ccc1C(=O)NNC(=O)c1cc(C)oc1C	-21	45*	0	6	-4	102
CC(C)C(=O)Nc1cccc(-c2nc3ncccc3o2)c1	10	2	nt	-16	nt	nt
Cc1ccc2c(CC(=O)OCC(=O)N(CC(C)C)c3c(N)n(Cc4ccccc4)c(=O)[nH]c3=O)coc2c1	6	83*	11	-2	0	114
CCCc1cc(=O)[nH]c(SCC(=O)c2c[nH]c3ccccc23)n1	1	59*	-70	2	-2	116
S=c1[nH]nc(-c2cc(-c3ccccn3)nc3ccccc23)o1	-2	3	5	12	nt	nt
O=C(OCc1nnc(-c2ccccc2)o1)C1CC(=O)N(CCc2ccccc2)C1 (stereo unspecified)	12	3	-13	-10	1	102
CCOc1ccc(NS(=O)(=O)c2ccc3[nH]c(=O)[nH]c3c2)cc1	-9	50*	11	-4	-3	96
COc1ccc2nc(SCC(=O)Nc3ccc4c(c3)OCCO4)[nH]c2c1	-2	75*	-5	-1	99*	127	Aptamer quench 1=-29
COC(=O)c1ccc(S(=O)(=O)NCc2ccc(S(N)(=O)=O)cc2)o1	2	0	3	10	nt	nt
Nc1c(C(=O)NCCc2ccccc2)nnn1Cc1ccc(Br)cc1F	-2	50*	9	nt	-7	103
O=C(C[C@@H]1CC[C@@H]2[C@H](COC[C@H](O)CN2S(=O)(=O)c2ccccc2)O1)Nc1ccccc1	nt	nt	3	nt	nt	nt
CCc1ccc(CNc2ccc3c(c2)ncn3C(C)(C)C)cc1	-8	0	15	-5	-6	98
O=C(c1ccco1)N1CCCC(N2CCN(c3cccc(C(F)(F)F)c3)CC2)C1 (stereo unspecified)	4	0	-2	6	nt	nt
COc1ccc(S(=O)(=O)N(C)Cc2ccc3c(c2)OCCO3)cc1	-4	42*	12	5	-3	100
Cc1ccc(C(=O)Nn2cnnc2)cc1[N+](=O)[O-]	3	47*	-19	-1	0	101
CCCC(=O)Nc1nnc(SCC(=O)N2CCCCC2)s1	0	0	0	6	nt	nt
O=C(N/N=C/c1ccc[nH]1)c1ccc(O)cc1	4	3	0	-6	nt	nt
